Sampled rows, rich in hits. Any-hit rate of the full collection: about 2.6%.
MLLE-PAM2 inh: inhibitors of microRNA-mediated deadenylation, human PABP1 MLLE binding | P11940 | GST-MLLE / FITC-PAM2 fluorescence polarization | inhibition, % at 20 µM | hit rate 0.36% among 360,000; in the data active means inhibition above about 35%, passing the limit was not always enough
Target sequence (P11940 whole entry, looked up): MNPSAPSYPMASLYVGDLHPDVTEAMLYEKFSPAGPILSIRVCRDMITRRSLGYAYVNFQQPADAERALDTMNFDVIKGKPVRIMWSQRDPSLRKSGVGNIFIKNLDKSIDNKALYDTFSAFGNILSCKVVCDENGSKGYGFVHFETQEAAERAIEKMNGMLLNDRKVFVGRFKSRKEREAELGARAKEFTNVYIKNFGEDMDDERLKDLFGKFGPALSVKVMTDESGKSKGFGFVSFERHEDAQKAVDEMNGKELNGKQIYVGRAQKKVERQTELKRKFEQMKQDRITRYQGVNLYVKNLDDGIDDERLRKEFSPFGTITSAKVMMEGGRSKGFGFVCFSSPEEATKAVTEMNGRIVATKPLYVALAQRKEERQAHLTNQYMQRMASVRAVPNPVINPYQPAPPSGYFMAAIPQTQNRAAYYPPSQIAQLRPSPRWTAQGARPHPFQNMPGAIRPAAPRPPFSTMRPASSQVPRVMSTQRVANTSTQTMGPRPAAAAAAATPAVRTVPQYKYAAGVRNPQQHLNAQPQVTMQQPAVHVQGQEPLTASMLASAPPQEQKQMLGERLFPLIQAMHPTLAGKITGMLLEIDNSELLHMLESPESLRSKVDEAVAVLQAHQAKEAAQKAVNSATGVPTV
AI-2 QS modul: Vibrio harveyi AI-2 quorum sensing modulation | Vibrio harveyi JMH597 AI-2 luminescence/OD600 ratio, 9 h; hits give low values; strain lacks LuxN and CqsS sensors; 0 = neutral-control median | activity change, % at 7.5 µM | hit rate 0.4% among 300,000; in the data active means activity change below about -75%, passing the limit was not always enough; inconclusive means no clear call, values can overlap the other calls;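 further: luminescence divided by OD600 gain over 9 h not by final OD600 alone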
eIF4H FP inh: inhibitors of RNA binding by human eIF4H; Q15056; eIF4H fluorescence polarization binding assay; inhibition, % at 35 µM; hit rate 0.94% among 290,000; AID 2012;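 further: calls also rest on retests at 20 µM and on dose response follow-up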
PHOSPHO1 inh: inhibitors of human PHOSPHO1 phosphatase. AID 1565. Q8TCT1. inhibition, % at 13.3 µM. recombinant PHOSPHO1, absorbance phosphatase assay. hit rate 1.1% among 290,000; in the data active means inhibition above about 60%
PABP FP inh: PABP-poly(A) binding inhibition; hit rate 1% among 290,000; calls only at 35 µM; PABP-poly(A) RNA binding, fluorescence polarization; AID 2014; P11940;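 further: calls also rest on retests at 20 µM and on dose response follow-up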
ABCB6 inh MLPCN: blocks the human ABCB6 transporter. Q9NP58. K562-ABCB6 porphyrin accumulation, flow cytometry, 1 h; hits give low values. fluorescence ratio to DMSO, % at 10 µM. hit rate 0.19% among 360,000. AID 602162;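 active means fluorescence ratio to DMSO below 75%, the collection mean minus 3 SD; inconclusive means too few cells collected in the well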;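 further: signal is porphyrin accumulated inside mitochondria; lower ratio means ABCB6 inhibition with less porphyrin fluorescence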
Large screens that a line does not name were inactive. Unless noted, how the calls were made is not given here.

CC(=O)NC(C)(c1ccccc1)c1nc(-c2ccc(S(C)(=O)=O)cc2)cs1 (stereo not given)	none (no result: AI-2 QS modul, eIF4H FP inh, PHOSPHO1 inh, PABP FP inh)
Cc1nc2ccccc2c(=O)n1/N=C/c1c(O)ccc2oc3c(c12)CCCC3	eIF4H FP inh 22, PABP FP inh active
Nc1ccn([C@@H]2O[C@H](CNCc3ccc(N4CCNCC4)cc3)[C@@H](O)[C@H]2O)c(=O)n1	none (no result: AI-2 QS modul, eIF4H FP inh, PHOSPHO1 inh, PABP FP inh)
COc1ccccc1Cc1c(-c2ccc(Cl)cc2)nc2ccc(Br)cn12	none (no result: AI-2 QS modul, eIF4H FP inh, PHOSPHO1 inh, PABP FP inh)
CC(C)=CCC[C@H](C)C[C@@H]1Cc2[nH][nH]c(=O)c2[C@H](c2ccc(F)cc2)O1	none (no result: MLLE-PAM2 inh, AI-2 QS modul, eIF4H FP inh, PHOSPHO1 inh, PABP FP inh)
COCCSc1ccccc1C(=O)Nc1ccc([N+](=O)[O-])cc1OC	PHOSPHO1 inh 64
COc1ccccc1Cc1c(-c2ccco2)nc2ccc(C)cn12	none (no result: AI-2 QS modul, eIF4H FP inh, PHOSPHO1 inh, PABP FP inh)
C=CC1=CCN(S(=O)(=O)C(C)(C)C)[C@H]1CCO	none (no result: AI-2 QS modul, eIF4H FP inh, PHOSPHO1 inh, PABP FP inh)
C[C@@H]1CN([C@@H](C)CO)C(=O)CCCn2nncc2CO[C@@H]1CN(C)C(=O)C1CCCCC1	none (no result: AI-2 QS modul, eIF4H FP inh, PHOSPHO1 inh, PABP FP inh)
CN(C)c1ncnc2c1ncn2[C@H]1CN(Cc2ccc(-c3ccccc3)cc2)C[C@@H](CO)O1	none (no result: AI-2 QS modul, eIF4H FP inh, PHOSPHO1 inh, PABP FP inh)
CCCn1c(=O)c2sccc2n2c(CCCC(=O)NCc3cccnc3)nnc12	none
CCN(CC)S(=O)(=O)c1cccc(-c2cn3cc(C)ccc3n2)c1	eIF4H FP inh 56.6
O=C(CSc1n[nH]c(-c2ccccc2)n1)NC(=O)NCc1ccco1	eIF4H FP inh 47, PHOSPHO1 inh 88
Cc1cccc(-n2c(N)cc(=O)nc2SCC(=O)Nc2cc(C)on2)c1	MLLE-PAM2 inh 40
CCC/C=C/c1ccc(CN2C(C(C)C)C(=O)N(Cc3cn(CCC4OCCO4)nn3)CCS2(=O)=O)cc1 (stereo not given)	none (no result: AI-2 QS modul, eIF4H FP inh, PHOSPHO1 inh, PABP FP inh)
CC1(C(=O)Nc2ccc3c(c2)OCCO3)CCC(=O)N1C1CCN(Cc2ccccc2)CC1 (stereo not given)	none (no result: AI-2 QS modul, eIF4H FP inh, PHOSPHO1 inh, PABP FP inh)
FC(F)(F)c1ccc(Nc2nnnc3ccccc23)cc1	PHOSPHO1 inh 61
Nc1nnc(SCCOc2cccc(Br)c2)s1	AI-2 QS modul -79
COC(=O)c1ccc(CN2C(=O)NC3(CCCc4ccccc43)C2=O)o1 (stereo not given)	none
O=C(COC(=O)c1c(F)cccc1F)Nc1ccc2[nH]c(=O)[nH]c2c1	eIF4H FP inh 57.0
Clc1ccc(-c2cn3cccnc3n2)cc1Cl	eIF4H FP inh 71, PABP FP inh active
Cc1ccccc1C(=O)N1CCN(c2ccc(NC(=O)Cc3ccccc3)cc2)CC1	none
CN(C)C(=O)c1cc2c(c(-c3cccc(C4=CCCCC4)c3)n1)[C@@H](CCO)N(S(=O)C(C)(C)C)C2 (stereo not given in full)	none (no result: AI-2 QS modul, eIF4H FP inh, PHOSPHO1 inh, PABP FP inh)
O=C(Cn1nnc(-c2ccccc2F)n1)NCc1ccco1	PHOSPHO1 inh 66
S=C1NC2=C(CCC/C2=C\c2ccc(Cl)cc2)C(c2ccc(Cl)cc2)N1 (stereo not given)	PHOSPHO1 inh 92 (no result: AI-2 QS modul)
Cc1cc(-c2cc(-c3ccc(Cl)cc3)nc(N)c2C#N)co1	eIF4H FP inh inconclusive, PABP FP inh active
Cc1cc(SC2CCOC2=O)nc2ccccc12 (stereo not given)	none
Cc1ccc(-c2cc(-c3ccc(C)o3)nc(N)c2C#N)cc1	eIF4H FP inh inconclusive, PABP FP inh inconclusive
CC1=NC(=O)C(N=Nc2cccc(O)c2)N1c1ccccc1 (stereo not given)	PHOSPHO1 inh 95
COc1ccc(Nc2nnc(SCC(=O)c3cc(C)n(CC4CCCO4)c3C)s2)cc1 (stereo not given)	PHOSPHO1 inh 98 (no result: AI-2 QS modul)
O=c1[nH]cnc(CN2CCCCC2)c1O	none (no result: AI-2 QS modul, eIF4H FP inh, PHOSPHO1 inh, PABP FP inh)
CCOc1ccc(NC(=O)COC(=O)c2ccc3c(c2)OCCO3)cc1	none (no result: AI-2 QS modul, eIF4H FP inh, PHOSPHO1 inh, PABP FP inh)
Cc1ccc(/C=C2\SC(=S)N(CC(=O)Nc3cccnc3)C2=O)cc1	none
CCOC(=O)C1(C)CCN1C(=O)c1ccc(C(F)(F)F)cc1 (stereo not given)	none (no result: AI-2 QS modul, eIF4H FP inh, PHOSPHO1 inh, PABP FP inh)
COCCN1C(=O)COc2ccccc2C1C(=O)NC1CCCC1 (stereo not given)	none (no result: MLLE-PAM2 inh, AI-2 QS modul, eIF4H FP inh, PHOSPHO1 inh, PABP FP inh)
Cc1cc(C)c(C(O)c2ncc(-c3ccccc3F)[nH]2)c(C)c1 (stereo not given)	none (no result: AI-2 QS modul, eIF4H FP inh, PHOSPHO1 inh, PABP FP inh)
COc1ccc(C(=O)Nc2ccc(N3CCN(C(C)=O)CC3)cc2)cc1[N+](=O)[O-]	eIF4H FP inh active, PABP FP inh active (no result: MLLE-PAM2 inh, ABCB6 inh MLPCN)
CCCCCn1c(=O)c(C(=O)c2ccccc2)nc2ccccc21	PABP FP inh active
O=C(O)/C=C\C(=O)O	none (no result: AI-2 QS modul, eIF4H FP inh, PHOSPHO1 inh, PABP FP inh)
COC/C=C/C1=CC2=CC(=O)C(C)(OC(=O)c3ccco3)C(=O)C2=CO1 (stereo not given)	eIF4H FP inh inconclusive, PABP FP inh inconclusive (no result: MLLE-PAM2 inh, AI-2 QS modul, ABCB6 inh MLPCN)
CC(=O)N1CCN(c2ccc(NC(=O)c3ccc(Cl)c([N+](=O)[O-])c3)cc2)CC1	none
Cc1cc(C)nc(N/N=C/c2cc3c(cc2[N+](=O)[O-])OCO3)n1	eIF4H FP inh 55, PABP FP inh active
CC(=O)NCCCc1nc2ccccc2n1Cc1cc(C)ccc1C	PHOSPHO1 inh 64
Cc1cc(C(=O)O)ccc1-n1c(C)cc(/C=C(/C#N)C(=O)Nc2ccccc2)c1C	eIF4H FP inh 63, PABP FP inh active
COc1cc(/C=C2\SC(=S)N(Nc3ncc(C(F)(F)F)cc3Cl)C2=O)ccc1O	PHOSPHO1 inh 73.1
COCCN1C[C@@H](CO)O[C@@H](n2cnc3c(NC4CCCC4)ncnc32)C1	none (no result: AI-2 QS modul, eIF4H FP inh, PHOSPHO1 inh, PABP FP inh)
COc1ccc(-c2ccc(C(=O)Nc3cc(OC)c(OC)c(OC)c3)c3occc23)c(C)c1	none (no result: AI-2 QS modul, eIF4H FP inh, PHOSPHO1 inh, PABP FP inh)
CCOc1ccccc1N(C(=O)c1snc(C(N)=O)c1N)C(C(=O)NC1CCCC1)c1cccs1 (stereo not given)	MLLE-PAM2 inh 59
CC(C)(C)c1ccc(C(=O)NC(=S)Nc2ccc(N3CCOCC3)cc2)cc1	PABP FP inh active
O=c1ccc2nc3ccccc3sc-2c1	none (no result: AI-2 QS modul, eIF4H FP inh, PHOSPHO1 inh, PABP FP inh)
C[C@H](CO)N1C[C@H](C)[C@@H](CN(C)S(=O)(=O)c2ccc(C#N)cc2)OCc2cn(nn2)CCCC1=O	none (no result: AI-2 QS modul, eIF4H FP inh, PHOSPHO1 inh, PABP FP inh)
COc1ccc(CC(=S)N2CCOCC2)cc1	PHOSPHO1 inh 72.8
Nc1cccn2c(-c3ccc(Cl)c(Cl)c3)cnc12	eIF4H FP inh 94.9, PABP FP inh active
CN1CC(=O)N(CC(=O)Nc2ccc(SC(F)F)cc2)C1=O	AI-2 QS modul -86
O=C(NC12CC3CC(CC(C3)C1)C2)c1ccc(Br)o1	none (no result: PHOSPHO1 inh)
CCOC(=O)N1CCN(c2nc3ccccc3nc2C(C#N)C(=O)NCCc2ccccc2)CC1 (stereo not given)	PABP FP inh active
CCC1(C)Cc2nc3sc(C(=O)O)c(N)c3cc2CO1 (stereo not given)	eIF4H FP inh 12.5, PABP FP inh active
CC1CC1C(=O)OCC(=O)Nc1cccc([N+](=O)[O-])c1 (stereo not given)	eIF4H FP inh inconclusive, PABP FP inh active
COc1ccc(C(=O)N2CCCC(c3cc(C(=O)NCc4cccnc4)no3)C2)cc1 (stereo not given)	none (no result: AI-2 QS modul, eIF4H FP inh, PHOSPHO1 inh, PABP FP inh)
CC1(C(=O)NS(=O)(=O)Cc2cccc(Cl)c2)CCN1C(=O)CC1CCCC1 (stereo not given)	none (no result: AI-2 QS modul, eIF4H FP inh, PHOSPHO1 inh, PABP FP inh)
Cc1nnc(SCC(=O)NC(=O)NCc2ccco2)s1	none
CCN1C(=S)SC(=O)C1=C1C=C(C)N(Cc2ccco2)C(C)=C1	PHOSPHO1 inh 66
CSCCC(NC(=O)c1cc(C)oc1C)C(=O)O (stereo not given)	PHOSPHO1 inh 90.1

Screens deposited in PubChem by several laboratories.
